These results are taken from PubChem BioAssay (NCATS).

Structures are written as SMILES. Values joined by “and” are separate entries in the source; they are usually repeats but may differ in a detail not shown here. Equal entries are not always repeated. Records with an inconclusive call do not appear. A structure can be active in one record and inactive in another. Active and inactive are the calls of the source. The call rests on the fitted dose curve; in most records, active means well fitted curve in the direction sought with a large enough effect; inconclusive means small, poorly fitted or top-dose-only effect, or another doubt; inactive means no such curve, though single readings can be large; an effect the other way counts as inactive or inconclusive.
Further: nearly all actives have a fitted effect of over 70% in size.
On the % scale 0 is the no-effect control and ±100 the full control effect; potency means the concentration at half of the fitted maximal effect.

The first test can be described thus: Primary qHTS for inhibitors of nuclear receptor binding SET domain protein 2 (NSD2) in an isogenic RCH-ACV NSD2 p.E1099K mutant (9B) (AID 1645876). The settings on record: RCH-ACV NSD2 E1099K (9B) viability, CellTiter-Glo, 72 h; series mostly up to 44.9 µM; activity change, negative = viability loss: at the top concentration. (In general: In qHTS, concentration-response curves come from the screen itself.)
As for `C[C@@H]1O[C@@H](O[C@H]2[C@H](OC(=O)[C@]34CCC(C)(C)C[C@H]3C3=CCC5[C@@]6(C)C[C@H](O)[C@H](O[C@@H]7O[C@H](CO)[C@@H](O)[C@H](O)[C@H]7O)[C@](CO)(C(=O)O)C6CC[C@@]5(C)[C@]3(C)C[C@H]4O)OC[C@H](O)[C@@H]2O)[C@H](O)[C@H](O)[C@H]1O[C@@H]1OC[C@@H](O)[C@H](O[C@@H]2OC[C@](O)(CO)[C@H]2O)[C@H]1O` (stereo partly drawn), the Potency is 0.772 µM (active).

For the compound `Cn1ncc(Cl)c1-c1cc(C(=O)N[C@H](CN)Cc2ccc(F)c(F)c2)oc1Cl`, the Potency was 0.649 µM (active).

On to `CC1CCCC(O)CC(=O)c2c(O)cc(O)cc2CC(=O)O1` (stereo not drawn), for which the Potency is 8.01 µM (active).

With `Cc1ccc(NC(=O)c2ccc(CN3CCNCC3)cc2)cc1Nc1nccc(-c2cccnc2)n1`, the Potency was 16.3 µM (active) and 14.8 µM (active).

For `Cc1ccc(CNc2ncnc3ccc(-c4ccc(CO)o4)cc23)o1`, the Potency is 2.58 µM (active).

Turning to `CC1(C)CCC2(C(=O)OC3OC(COC4OC(CO)C(O)C(O)C4O)C(O)C(O)C3O)CCC3(C)C(=CCC4C5(C)CCC(OC6OCC(O)C(O)C6O)C(C)(C)C5CCC43C)C2C1O` (stereo not drawn), the activity change, negative = viability loss was -12.3% [at 9.23 µM] (inactive).

As for `Cc1cc(-c2nc3cc(F)ccc3s2)ccc1NC(=O)[C@@H](N)CCCCN`, the Potency was 5.25 µM (active).

In the case of `O=C(c1c(F)ccc(NS(=O)(=O)N2CC[C@@H](F)C2)c1F)c1c[nH]c2ncc(-c3cnc(C4CC4)nc3)cc12`, the Potency was 11.8 µM (active).

Take `C=C(C)C1CC(O)C(C)C12CC(O)C1(C)OC1C2O` (stereo not drawn): the Potency was 4.59 µM (active).

For `O=C1Nc2ccccc2-c2nc3ccccc3c(=O)n2-c2c(O)cccc21`, the “activity change, negative = viability loss” value was -20.8% (inactive).

`CC(C)(CNC(=O)c1cccc(-c2noc(C(F)(F)F)n2)c1)c1coc(-c2ccccc2)n1`: the Potency was 20.9 µM (active).

On to `C=C1C(=O)O[C@@H]2C[C@@]3(C)C[C@@H](O)C[C@H](C)C3=C[C@H]12`, for which the Potency was 7.28 µM (active).

`C=C1C(=O)O[C@H]2C[C@@H](C)[C@@H]3CCC(=O)[C@@]3(C)C[C@H]12`: the Potency is 3.65 µM (active).

In the case of `Nc1c(S(=O)(=O)c2ccccc2)c2nc3ccccc3nc2n1-c1ccc(F)cc1`, the “activity change, negative = viability loss” value is 4.8% (inactive).

On to `CC(C)C(C)C(O)C1CC23CC(=O)C4(O)C(=C2CCC3C1C)C=CC1(O)CC(O)CCC14C` (stereo not drawn), for which the “activity change, negative = viability loss” value is -11.4% [at 17.3 µM] (inactive).

For `C/C1=C\[C@@H](C)C[C@@H](C)[C@@H](Cc2cnco2)OC(=O)/C(C)=C/[C@@H](C)C[C@@H](C)[C@@H](Cc2cnco2)OC1=O`, the Potency is 1.78 µM (active).

Regarding `Nc1nc2c(nc(Br)n2[C@@H]2O[C@@H]3COP(=O)(O)O[C@H]3[C@H]2O)c(=O)[nH]1`, the result was inactive.

In the case of `Cc1ccc(C(C)C)c(O[C@@H]2O[C@H](CO)[C@@H](O)[C@H](O)[C@H]2O)c1`, the “activity change, negative = viability loss” value is -1.24% (inactive).

Consider `C[C@@H]1COCCN1c1cc(=O)n2c(n1)N(Cc1cncc(Cl)c1)[C@H](C(F)(F)F)CC2`, for which the Potency is 6.51 µM (active).

As for `Cn1ncnc1[C@H]1c2n[nH]c(=O)c3cc(F)cc(c23)N[C@@H]1c1ccc(F)cc1`, the Potency is 200 nM (active) and 148 nM (active).

As for `CCCOc1ccc(CCc2nc3cc(-c4c(C)noc4C)ccc3n2CCN2CCOCC2)cc1`, the Potency was 8.33 µM (active).

In the case of `C=C1C(=O)OC2C1CCC1(C)C(O)CCC(=C)C21` (stereo not drawn), the Potency is 18.3 µM (active).

For `O=C(Nc1nc2cc(C(F)(F)F)cc(NC3CC3)n2n1)c1cccnc1`, the Potency is 2.3 µM (active).

Regarding `C/C(=C/C=C\C=C\Cc1cnco1)[C@@H](O)C(C)(C)C(N)=O`, the “activity change, negative = viability loss” value was -16.5% (inactive).

For the compound `COc1ccc(CCO[C@@H]2O[C@H](CO[C@H]3OC[C@](O)(CO)[C@H]3O)[C@@H](OC(=O)/C=C/c3ccc(O)c(O)c3)[C@H](O[C@@H]3O[C@@H](C)[C@H](O)[C@@H](O)[C@H]3O)[C@H]2O)cc1OC`, the Potency is 6.08 µM (active).

With `Nc1nc(Nc2ccc3c(c2)CCC(N2CCCC2)CC3)nn1-c1cc2c(nn1)-c1ccccc1CCC2` (stereo not drawn), the Potency was 1.63 µM (active).

Turning to `COC1CC(O[C@H]2CC[C@]3(C)C4CC[C@]5(C)C(C6=CC(=O)OC6)=CCC56OC46CC[C@@H]3C2)OC(C)C1O[C@@H]1O[C@H](CO[C@@H]2O[C@H](CO)[C@@H](O)[C@H](O)[C@H]2O)[C@@H](O)[C@H](O)[C@H]1O` (stereo partly drawn), the Potency was 1.54 µM (active).

`CCNC(=O)C#Cc1ccc2c(C(=Nc3ccc(CN(C)C)cc3)c3ccccc3)c(O)[nH]c2c1`: the Potency is 0.512 µM (active).

As for `C=C1C(=O)O[C@H]2C1CCC(C)=C1C(=O)C=C(C)[C@@]12O` (stereo partly drawn), the Potency is 20.5 µM (active).

With `Cc1cc(F)c(C(=O)Nc2cccc(-c3nncn3C(C)C)n2)cc1-n1cnc(C2CC2)c1`, the Potency is 11.8 µM (active).

The next test can be described thus: Primary qHTS for inhibitors of nuclear receptor binding SET domain protein 2 (NSD2) in an RCH-ACV wild type WT cells (2C) (AID 1645877). The note with it: RCH-ACV (leukaemia line) NSD2 WT (2C) viability, CellTiter-Glo, 72 h; series mostly up to 44.9 µM; activity change, negative = cell killing: at the top concentration.
Turning to `C=C1C(=O)O[C@@H]2/C=C(\C)CC/C=C(/C=O)[C@H](OC)[C@@H](OC(=O)C(C)C)[C@@H]12`, the Potency was 3.19 µM (active).

Turning to `O=C(/C=C/c1ccccc1O)O[C@@H]1O[C@H](CO)[C@@H](O)[C@H](O)[C@H]1O`, the “activity change, negative = cell killing” value is 4.03% (inactive).

Turning to `Cc1cc2c(c(=O)o1)C=C1CC[C@H]([C@H](C)Cn3cnc(=N)c4[nH]cnc43)C[C@@H]1O2`, the “activity change, negative = cell killing” value was -27.4% (inactive).

For `C=C1C(=O)O[C@@H]2C3C(=C(C)[C@@H](O)[C@@H](OC(=O)/C(=C/C)COC(C)=O)[C@@H]12)C(=O)[C@H]1O[C@@]31C` (stereo partly drawn), the Potency is 1.59 µM (active).

`C=C1C(=O)OC2C1CCC1(C)C(O)CC=C(C)C21` (stereo not drawn): the Potency is 16.3 µM (active).

For `CC(=O)O[C@H]1CC(C)(C)CC2[C@]13CO[C@@]21CCC2[C@@]4(C)CC[C@H](O[C@@H]5OC[C@H](O[C@@H]6O[C@H](CO)[C@@H](O)[C@H](O)[C@H]6O[C@@H]6OC[C@@H](O[C@@H]7O[C@H](CO)[C@@H](O)[C@H](O)[C@H]7O)[C@H](O)[C@H]6O)[C@H](O)[C@H]5O[C@@H]5O[C@H](CO)[C@@H](O)[C@H](O)[C@H]5O)[C@@](C)(CO)C4CC[C@@]2(C)[C@]1(C)C[C@H]3O` (stereo partly drawn), the Potency is 2.18 µM (active).

Take `C=C1CC[C@H]2C(=C)CC[C@H]3C(=C)C(=O)O[C@@H]3[C@@H]12`: the Potency was 10.3 µM (active).

As for `C=C1CC[C@@H]2[C@](C)(CO)[C@H](O)CC[C@@]2(C)[C@@H]1C/C=C1/C(=O)OCC1O` (stereo partly drawn), the Potency was 7.28 µM (active).

On to `Cc1[nH]c2ccc(F)cc2c1-c1nc2c3cccnc3c3ncccc3c2[nH]1`, for which the Potency was 1.08 µM (active).

With `C[C@@H]1O[C@@H](O[C@H]2[C@H](OC(=O)[C@]34CCC(C)(C)C[C@H]3C3=CCC5[C@@]6(C)C[C@H](O)[C@H](O[C@@H]7O[C@H](CO)[C@@H](O)[C@H](O)[C@H]7O)[C@](CO)(C(=O)O)C6CC[C@@]5(C)[C@]3(C)C[C@H]4O)OC[C@H](O)[C@@H]2O)[C@H](O)[C@H](O)[C@H]1O[C@@H]1OC[C@@H](O)[C@H](O[C@@H]2OC[C@](O)(CO)[C@H]2O)[C@H]1O` (stereo partly drawn), the Potency is 0.547 µM (active).

For `Cn1ncc(Cl)c1-c1cc(C(=O)N[C@H](CN)Cc2ccc(F)c(F)c2)oc1Cl`, the Potency is 0.515 µM (active).

`CC1CCCC(O)CC(=O)c2c(O)cc(O)cc2CC(=O)O1` (stereo not drawn): the Potency was 5.05 µM (active).

For the compound `Cc1ccc(NC(=O)c2ccc(CN3CCNCC3)cc2)cc1Nc1nccc(-c2cccnc2)n1`, the Potency was 18.3 µM (active) and 14.8 µM (active).

Take `Cc1ccc(CNc2ncnc3ccc(-c4ccc(CO)o4)cc23)o1`: the Potency is 2.3 µM (active).

On to `CC1(C)CCC2(C(=O)OC3OC(COC4OC(CO)C(O)C(O)C4O)C(O)C(O)C3O)CCC3(C)C(=CCC4C5(C)CCC(OC6OCC(O)C(O)C6O)C(C)(C)C5CCC43C)C2C1O` (stereo not drawn), for which the activity change, negative = cell killing is -18.7% [at 9.23 µM] (inactive).

On to `Cc1cc(-c2nc3cc(F)ccc3s2)ccc1NC(=O)[C@@H](N)CCCCN`, for which the Potency is 4.17 µM (active).

On to `O=C(c1c(F)ccc(NS(=O)(=O)N2CC[C@@H](F)C2)c1F)c1c[nH]c2ncc(-c3cnc(C4CC4)nc3)cc12`, for which the Potency was 11.6 µM (active).

Turning to `C=C(C)C1CC(O)C(C)C12CC(O)C1(C)OC1C2O` (stereo not drawn), the Potency was 3.25 µM (active).

`O=C1Nc2ccccc2-c2nc3ccccc3c(=O)n2-c2c(O)cccc21`: the “activity change, negative = cell killing” value is -22.5% (inactive).

Take `CC(C)(CNC(=O)c1cccc(-c2noc(C(F)(F)F)n2)c1)c1coc(-c2ccccc2)n1`: the Potency was 23.5 µM (active).

Take `C=C1C(=O)O[C@@H]2C[C@@]3(C)C[C@@H](O)C[C@H](C)C3=C[C@H]12`: the Potency was 5.15 µM (active).

Regarding `C=C1C(=O)O[C@H]2C[C@@H](C)[C@@H]3CCC(=O)[C@@]3(C)C[C@H]12`, the Potency is 3.65 µM (active).

For `Nc1c(S(=O)(=O)c2ccccc2)c2nc3ccccc3nc2n1-c1ccc(F)cc1`, the “activity change, negative = cell killing” value is -0.984% (inactive).

With `CC(C)C(C)C(O)C1CC23CC(=O)C4(O)C(=C2CCC3C1C)C=CC1(O)CC(O)CCC14C` (stereo not drawn), the “activity change, negative = cell killing” value was -21% [at 17.3 µM] (inactive).

Consider `C/C1=C\[C@@H](C)C[C@@H](C)[C@@H](Cc2cnco2)OC(=O)/C(C)=C/[C@@H](C)C[C@@H](C)[C@@H](Cc2cnco2)OC1=O`, for which the Potency was 3.17 µM (active).

Consider `Nc1nc2c(nc(Br)n2[C@@H]2O[C@@H]3COP(=O)(O)O[C@H]3[C@H]2O)c(=O)[nH]1`, for which the call was inactive.

Turning to `Cc1ccc(C(C)C)c(O[C@@H]2O[C@H](CO)[C@@H](O)[C@H](O)[C@H]2O)c1`, the “activity change, negative = cell killing” value is -17.3% (inactive).

For `C[C@@H]1COCCN1c1cc(=O)n2c(n1)N(Cc1cncc(Cl)c1)[C@H](C(F)(F)F)CC2`, the Potency was 6.51 µM (active) and inactive.

As for `Cn1ncnc1[C@H]1c2n[nH]c(=O)c3cc(F)cc(c23)N[C@@H]1c1ccc(F)cc1`, the Potency was 28.2 nM (active) and 66.1 nM (active).

With `CCCOc1ccc(CCc2nc3cc(-c4c(C)noc4C)ccc3n2CCN2CCOCC2)cc1`, the Potency is 8.33 µM (active).

As for `C=C1C(=O)OC2C1CCC1(C)C(O)CCC(=C)C21` (stereo not drawn), the Potency is 16.3 µM (active).

For the compound `O=C(Nc1nc2cc(C(F)(F)F)cc(NC3CC3)n2n1)c1cccnc1`, the Potency is 1.83 µM (active).

Consider `C/C(=C/C=C\C=C\Cc1cnco1)[C@@H](O)C(C)(C)C(N)=O`, for which the “activity change, negative = cell killing” value is -15.5% (inactive).
